Test [1] is described as follows: S16 Schwann cell viability assay (CellTiter-Glo assay) (AID 624031).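 Also: cellular ATP luminescence as a viability measure; nearly all actives have a fitted effect of over 70% in size.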 In a few lines: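 Luminescent ATP read-out (CellTiter-Glo) after 24 h compound exposure of native S16 rat Schwann cells at 37 °C. Signals were normalized between cell-free wells and DMSO-treated cells, set as 0% activity.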
Test [2] concerns CP185. The test is described as follows: qHTS profiling for inhibitors of Plasmodium falciparum proliferation (AID 504749). Also: nearly all actives have a fitted effect of over 60% in size. Also: potency is read from the fitted curve at half-maximal effect. The conditions noted are these: P. falciparum in erythrocytes, SYBR Green DNA, 72 h; series mostly up to 12.8 µM. The procedure, abridged: (§1)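 Parasite proliferation within erythrocytes, 72 h exposure. Endpoint: SYBR Green I fluorescence after overnight lysis at room temperature. Controls: 0.29 uM artemisinin, DMSO.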
On the technique in general: qHTS replaces the single test concentration by a dilution series.

Test [3] relates to CP191. The test is described as above. To be noted: P. falciparum in erythrocytes, SYBR Green DNA, 72 h; series mostly up to 12.8 µM. In a few lines: as §1
In test [4] the test system is CP201. The description is as above. To be noted: P. falciparum in erythrocytes, SYBR Green DNA, 72 h; series mostly up to 12.8 µM. In a few lines:
as §1

The test system of test [5] is CP250. Described as above. The conditions noted are these: P. falciparum in erythrocytes, SYBR Green DNA, 72 h; series mostly up to 12.8 µM. In a few lines:
as §1

The subject of test [6] is CP256. The test is described as above. The conditions noted are these: P. falciparum in erythrocytes, SYBR Green DNA, 72 h; series mostly up to 12.8 µM. In a few lines: as §1
The subject of test [7] is CP262. Described as above. To be noted: P. falciparum in erythrocytes, SYBR Green DNA, 72 h; series mostly up to 12.8 µM. The procedure, abridged: as §1
Test [8] has as its system CP325. Described as above. To be noted: P. falciparum in erythrocytes, SYBR Green DNA, 72 h; series mostly up to 12.8 µM. In a few lines:
as §1

The test system of test [9] is CP329. The test is described as above. To be noted: P. falciparum in erythrocytes, SYBR Green DNA, 72 h; series mostly up to 12.8 µM. The procedure, abridged: as §1
The subject of test [10] is Dd2. The test is described as above. The conditions noted are these: P. falciparum in erythrocytes, SYBR Green DNA, 72 h; series mostly up to 12.8 µM. The procedure, abridged: as §1
For test [11], the system named is JCK. Described as above. To be noted: P. falciparum in erythrocytes, SYBR Green DNA, 72 h; series mostly up to 12.8 µM. In a few lines:
as §1

The subject of test [12] is N140. The description is as above. To be noted: P. falciparum in erythrocytes, SYBR Green DNA, 72 h; series mostly up to 12.8 µM. The procedure, abridged: as §1
Test [13] concerns PC15. The description is as above. To be noted: P. falciparum in erythrocytes, SYBR Green DNA, 72 h; series mostly up to 12.8 µM. In a few lines:
as §1

Test [14] relates to ATS189. The test is described as above. The conditions noted are these: P. falciparum in erythrocytes, SYBR Green DNA, 72 h; series mostly up to 12.8 µM. The procedure, abridged: as §1
Test [15] relates to CP192. The test is described as above. The conditions noted are these: P. falciparum in erythrocytes, SYBR Green DNA, 72 h; series mostly up to 28.7 µM. In a few lines: as §1
Test [16] has as its system CP247. The test is described as above. To be noted: P. falciparum in erythrocytes, SYBR Green DNA, 72 h; series mostly up to 12.8 µM. The procedure, abridged: as §1
In test [17] the test system is CP265. Described as above. To be noted: P. falciparum in erythrocytes, SYBR Green DNA, 72 h; series mostly up to 12.8 µM. The procedure, abridged: as §1
The test system of test [18] is PC49. Described as above. The conditions noted are these: P. falciparum in erythrocytes, SYBR Green DNA, 72 h; series mostly up to 12.8 µM. The procedure, abridged: as §1
In test [19] the test system is SC27B. The description is as above. To be noted: P. falciparum in erythrocytes, SYBR Green DNA, 72 h; series mostly up to 12.8 µM. The procedure, abridged: as §1
The test system of test [20] is TAB113. The test is described as above. To be noted: P. falciparum in erythrocytes, SYBR Green DNA, 72 h; series mostly up to 12.8 µM. The procedure, abridged: as §1

Results filed as inconclusive are left out. Activity calls are given as the source filed them. Calls follow the shape of the dose curve; as a rule, active = well fitted curve in the direction sought with a large enough effect; inconclusive = small, poorly fitted or top-dose-only effect, or another doubt; inactive = no such curve, though single readings can be large; an effect the other way counts as inactive or inconclusive.

Take `CCN(CC)CCC[C@H](C)Nc1ccnc2cc(Cl)ccc12`: the Potency entry in [1] was “inactive”. Besides, the Potency in [2] is 4.47 µM (active); in test [3] it was 8.91 µM (active); in test [4] it was 12 µM (active); in test [5], 3.98 µM (active); in [6] it was 8.91 µM (active); in test [7] it was 2.39 µM (active). Also, the Potency in [8] is 7.57 µM (active); in test [9] it was 15.1 µM (active); in test [10] it was 10 µM (active); in test [11] it was 10 µM (active); in test [12], 11.2 µM (active); in test [13], 2.51 µM (active).

Consider `C[C@@H](CN(C)C)CN1c2ccccc2CCc2ccccc21`, for which the Potency entry in test [14], in [2], in test [15], in [4], in test [16] and in test [5] was “inactive” each time. Besides, the Potency result in [6], in test [7], in [17], in test [8], in [9] and in [11] was “inactive” each time. Besides, the Potency entry in test [13], in test [18], in test [19] and in test [20] was “inactive” throughout.

On to `CC1(C)O[C@@H]2C[C@H]3[C@H]4C[C@H](F)C5=CC(=O)C=C[C@@]5(C)[C@@H]4[C@H](O)C[C@]3(C)[C@]2(C(=O)CO)O1`, for which the Potency result in [1], in test [14], in test [2], in test [3], in test [15] and in [4] was “inactive” in each case. Moreover, the Potency entry in test [16], in test [5], in test [6], in [7], in test [17] and in test [8] was “inactive” throughout. In addition, the Potency entry in [9], in test [10], in test [11], in test [12], in test [13] and in [18] was “inactive” each time. In addition, the Potency result in test [19] and in [20] was “inactive” throughout.

On to `NC(N)=NC[C@@H]1COC2(CCCCC2)O1`, for which the Potency entry in test [1], in test [14], in test [2], in [3], in [15] and in test [4] was “inactive” throughout. The Potency entry in test [16], in test [5], in [6], in [7], in test [17] and in test [8] was “inactive” throughout. For the same compound, the Potency entry in test [9], in [10], in test [11], in test [12], in [13] and in [18] was “inactive” each time. Also, the Potency entry in test [19] and in [20] was “inactive” each time.

Take `CC(=O)Nc1c(I)c(C(=O)N[C@H]2[C@@H](O)[C@H](O)[C@H](CO)O[C@@H]2O)c(I)c(N(C)C(C)=O)c1I`: the Potency result in test [1], in [14], in [2], in test [3], in test [15] and in [4] was “inactive” each time. Moreover, the Potency entry in [16], in test [5], in test [6], in test [7], in test [17] and in test [8] was “inactive” in each case. The Potency result in test [9], in test [10], in [11], in test [12], in test [13] and in [18] was “inactive” throughout. Also, the Potency entry in test [19] and in [20] was “inactive” each time.

On to `O=C(O)/C=C\c1ccc(Cn2ccnc2)cc1`, for which the Potency result in test [1], in [14], in test [2], in test [3], in test [15] and in test [4] was “inactive” each time. Also, the Potency result in test [16], in test [5], in [6], in [7], in test [17] and in test [8] was “inactive” each time. Moreover, the Potency result in test [9], in [10], in test [11], in test [12], in [13] and in test [18] was “inactive” throughout. Further, the Potency result in test [19] and in test [20] was “inactive” in each case.

In the case of `COCCc1ccc(OC[C@H](O)CNC(C)C)cc1`, the Potency entry in test [1], in test [14], in test [2], in [3], in [15] and in test [4] was “inactive” in each case. Moreover, the Potency result in test [16], in test [5], in [6], in test [7], in test [17] and in test [8] was “inactive” each time. Also, the Potency result in [9], in test [10], in [11], in test [12], in test [13] and in [18] was “inactive” each time. Further, the Potency entry in [19] and in test [20] was “inactive” in each case.

As to `CCN(CC)CC#CCOC(=O)[C@@](O)(c1ccccc1)C1CCCCC1`, the Potency result in test [1], in test [15], in test [5], in test [7], in [17] and in [8] was “inactive” in each case. Further, the Potency result in test [11], in [12], in test [19] and in test [20] was “inactive” each time.

For the compound `C[C@@H]1COc2c(N3CCN(C)CC3)c(F)cc3c(=O)c(C(=O)O)cn1c23`, the Potency entry in test [1], in test [14], in [2], in test [3], in test [15] and in test [4] was “inactive” in each case. For the same compound, the Potency result in test [16], in test [5], in test [6], in test [7], in test [17] and in [8] was “inactive” throughout. For the same compound, the Potency result in [9], in test [10], in test [11], in test [12], in test [13] and in [18] was “inactive” each time. The Potency entry in [19] and in test [20] was “inactive” throughout.

As for `CN(C)[C@H]1C(=O)C(C(=O)NCN2CCCC2)=C(O)[C@]2(O)C(=O)C3=C(O)c4c(O)cccc4[C@@](C)(O)[C@H]3C[C@@H]12`, the Potency entry in test [1], in test [14], in [2], in [3], in test [15] and in test [4] was “inactive” throughout. The Potency entry in test [16], in test [5], in test [6], in [7], in test [17] and in test [8] was “inactive” each time. Further, the Potency result in [9], in [10], in test [11], in [12], in test [13] and in test [18] was “inactive” in each case. For the same compound, the Potency result in [19] and in test [20] was “inactive” in each case.

With `C[C@@H](C(=O)O)c1ccc(C(=O)c2cccs2)cc1`, the Potency entry in test [14], in test [2], in [3], in test [15], in [4] and in [16] was “inactive” in each case. Further, the Potency result in test [5], in test [6], in test [7], in test [17], in test [8] and in test [9] was “inactive” in each case. The Potency entry in test [10], in [11], in test [12], in test [13], in [18] and in test [19] was “inactive” each time. Further, the Potency result in [20] was “inactive”.

The values above are taken from PubChem BioAssay (NCATS).
